# Measured values: PubChem BioAssay AID449762 (Southern Research Specialized Biocontainment Screening …, 2010)
# About 1,900 (0.58%) of roughly 330,000 compounds were called active. Not shown: some 4% with an inconclusive outcome. These entries were drawn from the full list. Results with a measured potency or affinity are listed apart. Unmarked numbers belong to inactive results. Cut-off read from the data, not from the text of the source: inconclusive = inhibition above about 70% without an active follow-up result; inactive = below that.
# Test: M. tuberculosis growth inhibition, HTS (AID 449762);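 note: bacterial growth assessed after seven days of incubation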
# Conditions: M. tuberculosis H37Rv growth inhibition, 7H9 media; at 25 µM; stronger effect = higher value
row,SMILES,inhibition [%]
1,CC(CC(=O)N1CCN(S(=O)(=O)c2ccc(Cl)cc2)CC1)n1cncn1 (configuration not stated),7.22
2,Cc1cc2nncn2c(Cc2ccccc2)n1,-5.06
3,CCCNC(=O)c1onc(CSc2ccccc2)c1C(=O)NCCC,3.78
4,CCc1cc2c(=O)n(CC(=O)NC3CCCCC3)cnc2s1,-19.5
5,CCc1cc2c(=O)n(CC(C)C)cnc2s1,13.2
6,Cc1sc2ncn(CC(=O)N(CC(=O)NC3CCCC3)Cc3cccs3)c(=O)c2c1C,-6.3
7,O=C(CCc1nc(-c2ccccc2F)no1)NCCc1ccccc1Cl,-5.37
8,CC(=O)Oc1ccc(C(=O)Nc2cccc(C(=O)c3ccc(C)c(C)c3)c2)cc1,6.87
9,O=C(C[n+]1cccc(C(=O)N/N=C/c2ccc(Br)cc2)c1)c1ccccc1,-3.73
10,O=C(N/N=C/c1ccc(O)cc1)c1cc[n+](Cc2ccccc2)cc1,-5.45
11,Cn1c(=O)n(C)c2cc([N+](=O)[O-])c(N3CCN(S(=O)(=O)c4ccc(C(C)(C)C)cc4)CC3)cc21,-9.94
12,Cc1ccc(OCc2nc(C#N)c(N3CCN(Cc4ccccc4)CC3)o2)cc1,-9.38
13,CCN1CCN(c2oc(COc3ccc(Cl)cc3)nc2C#N)CC1,8.42
14,CCCc1nc2oc3c(NCc4ccccn4)ncnc3c2c2c1COC(C)(C)C2,-3.19
15,CCOc1ccc(N2CC(C(=O)N3CCCCCC3)CC2=O)cc1 (configuration not stated),-1.61
16,COc1ccc(NC(=O)CSc2nnc3ccc(-c4ccccn4)nn23)c(OC)c1,-1.07
17,CC(C)(CO)NCc1ccccc1OCC(=O)Nc1ccccc1,-10.3
18,CNCc1ccccc1OCC(=O)Nc1ccccc1,-16.8
19,CCc1cc2c(SCC(=O)c3cccs3)ncnc2s1,-6.51
20,CCNCC(=O)N1c2ccccc2CCc2ccc(NC(=O)OCC)cc21,8.22
21,CCNCC(=O)N1c2ccccc2CCc2ccc(NC(C)=O)cc21,-1.99
22,Cc1ccc(Oc2ccc(Oc3ccc(C)cc3)nn2)cc1,1.77
23,O=C(CN1CCN(S(=O)(=O)c2ccccc2)CC1)N1CCCCC1,-3.13
24,CCCn1c(NCc2ccc3c(c2)OCO3)nc2ccccc21,13.3
25,CN(C)CCCn1c(NCc2ccc3c(c2)OCO3)nc2ccccc21,-3.55
26,CNC(=O)c1c(NC(=O)c2ccco2)sc2c1CCC2,8.18
27,O=C(CCNS(=O)(=O)c1ccccc1)NNC(=O)COc1ccccc1F,0.68
